Test results published in PubChem BioAssay AID1563 (The Scripps Research Institute Molecular Screening Center, 2009).
Some of the results follow. A number with no mark means an inactive call. Calls of active or inactive are those of the source. Rule as the data show it: active = activation above about 21%; inactive = the rest.

biological target: Sphingosine 1-phosphate receptor 1 (Homo sapiens) (UniProt P21453); test: S1P1 receptor agonists, human, counter-screen for S1P4 agonist project, cell-based (AID 1563); conditions: S1P1 agonist cell-based assay, at 4.98 µM, active compounds read high;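 also: 0% = vehicle wells and 100% = reference agonist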
Sequence (P21453 whole entry, looked up): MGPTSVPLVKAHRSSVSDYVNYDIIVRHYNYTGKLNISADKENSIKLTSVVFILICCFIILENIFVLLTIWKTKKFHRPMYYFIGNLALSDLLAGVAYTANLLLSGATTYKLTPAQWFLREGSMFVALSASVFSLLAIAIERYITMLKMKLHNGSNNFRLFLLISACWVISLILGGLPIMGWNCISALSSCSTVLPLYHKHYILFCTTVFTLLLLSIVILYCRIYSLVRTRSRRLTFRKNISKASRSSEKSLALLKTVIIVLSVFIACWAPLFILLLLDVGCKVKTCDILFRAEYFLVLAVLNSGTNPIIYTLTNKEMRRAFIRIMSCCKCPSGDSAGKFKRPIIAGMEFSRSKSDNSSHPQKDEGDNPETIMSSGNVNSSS

SMILES	activation
CC(C)C(c1nnnn1C(C)(C)C)N1CCN(Cc2cccnc2)CC1 (stereo not drawn)	-9.51%
COC(=O)CNC(=O)C(CCSC)NC(C)=O (stereo not drawn)	-8.17%
CCn1c(CNC(=O)c2ccc(OC)c(OC)c2)nnc1SCC(=O)Nc1ccccc1	0.73%
CCC(=O)/C(=C(/O)c1ccccc1)c1nc2ccccc2[nH]1	-4.01%
COc1ccc(C2CC(c3cccs3)=NN2c2ccccc2)cc1 (stereo not drawn)	43.8% (active)
O=C(CSc1nncn1-c1cccnc1)N1CCOCC1	2.75%
C=CCn1c(SCn2nnc3ccccc3c2=O)nnc1-c1ccc(Cl)cc1	-1.97%
O=C(CSc1ccc(-c2ccc(F)cc2)nn1)Nc1ccc2c(c1)OCCO2	-2.21%
Cc1ccc(NC(=O)Nc2ccccc2)c(Br)c1	5.03%
CC1CCCC(NC(=O)COC(=O)[C@@H]2CC(O)CN2S(=O)(=O)c2ccc3c(c2)OCCO3)C1C (stereo partly drawn)	-5.42%
CNC(=O)c1[nH]cnc1C(=O)N[C@@H](CC(C)C)C(=O)OCc1ccccc1	11.4%
O=C(COC(=O)c1cc([N+](=O)[O-])ccc1NCc1ccccc1)NC1CCCCC1	-7.16%
O=C(CSc1nnc(Nc2ccccc2)s1)Nc1cccnc1Cl	-2.54%
CC(=O)Nc1ccccc1NC(=O)c1cc(C)cc(C)c1	-9.63%
CCOc1ccc(-c2nnc(-c3ccco3)o2)cc1	2.5%
CC(Oc1ccc(Br)cc1Br)C(=O)NC1CCCC1 (stereo not drawn)	-6.64%
COc1ccc(N2C(=O)C(Cc3ccccc3)NC2=S)cc1 (stereo not drawn)	-2.28%
Cc1noc(C)c1COC(=O)COc1ccc(-c2ccccc2)cc1	0.9%
